# Laboratory results published in PubChem BioAssay (NCATS).
# Unmarked numbers belong to inactive results. Records with an inconclusive call do not appear. Activity calls are given as the source filed them. Unless noted, calls come from the whole dose curve; as a rule, active = well fitted curve in either direction with a large enough effect (not every such curve was filed as active); inconclusive = small, poorly fitted or top-dose-only effect, or another doubt; inactive = flat fitted curve, though single readings scatter.
# Legend:
# [1] = target: Lysosomal acid glucosylceramidase (Homo sapiens) (UniProt P04062); assay: Glucocerebrosidase-p2 (AID 348; in the data active = potency below about 10 µM; note: potency is the fitted concentration of half-maximal effect); conditions: purified GBA, blue fluorogenic substrate, 40 min
# In short: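 Normal human glucocerebrosidase (0.2 nM) with blue fluorogenic substrate (80 uM final) in citrate/phosphate pH 5.9 with 10mM sodium taurocholate, 0.01% tween-20; 40 min RT, NaOH/glycine stop; fluorescence Ex 365/Em 440; AC50 from a titration from 0.6 nM upwards.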
# [2] = AP1 Signaling Pathway (AID 357); conditions: ME-180 AP-1-bla reporter, EGF-induced, beta-lactamase ratio, 5 h; at 7.69 µM (top of the series) unless noted;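 note: ME-180 reporter cells stimulated with EGF at its EC50 level; % is set by controls: 0 for no effect and ±100 for the full control effect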
# In short: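 Beta-lactamase reporter under AP-1 response element, ME-180 background. Stimulus: EC50 EGF. Compound exposure 5 h, 37 °C. Detection: CCF4, 2.5 h RT, 460/530 nm. Values: AC50 from titration.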
# [3] = target: Cytochrome P450 1A2 (Homo sapiens) (UniProt P05177); assay: p450-cyp1a2 (AID 410; calls by dose curve; note: potency is the fitted concentration of half-maximal effect;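 for activity change, negative = inhibition: -100% = full effect of reference inhibitor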); conditions: recombinant CYP1A2, luciferin-ME demethylation, luminescence; series mostly up to 11.4 µM
# In short: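 Read-out is luminescence from luciferin produced by CYP1A2 demethylation of Luciferin-ME (100uM, at Km). Detection reagent stopped the 60 min NADPH-dependent reaction; signals were normalized to 57 uM furafylline.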
# [4] = NFAT Signaling Pathway (AID 444); conditions: Jurkat NFAT-bla M1, carbachol, beta-lactamase ratio, 5 h; at 7.69 µM (top of the series) unless noted;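 note: carbachol stimulus at about its EC50 of 1 µM final; % is set by controls: 0 for no effect and ±100 for the full control effect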
# In short: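 Jurkat cells carrying an NFAT-driven β-lactamase reporter and co-transfected muscarinic M1 receptor were treated with compound plus carbachol (1 uM final, an EC50 level) for 5 h at 37 °C. CCF4 loading followed for 1 h at RT; 460/530 nm ratio gave %activity.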
# [5] = Stat Signaling Pathway (AID 446); conditions: ME-180 (cervical carcinoma) SIE beta-lactamase reporter, IL-6 stimulated, 5 h; at 7.69 µM (top of the series) unless noted;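 note: ME-180 cervical cancer cells given 40 pM IL-6 alongside compound; SIE-controlled beta-lactamase reporter measured as 460/530 nm FRET emission ratio; % is set by controls: 0 for no effect and ±100 for the full control effect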
# In short: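 Normalization used AC90 stimulation (300 pM IL-6) and AC90 inhibition (125 nM pan-JAK inhibitor at 40 pM IL-6). The underlying signal is SIE-driven beta-lactamase in ME-180 cells after 5 h IL-6 exposure with compound.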
# [6] = target: Glucocorticoid receptor (Homo sapiens) (UniProt P04150); assay: GR-GFP Redistribution (AID 450;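 active = compounds whose dose series gives a full or clear partial fitted curve of increased nuclear translocation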; note: potency is the fitted concentration of half-maximal effect); conditions: U2OS GR-GFP nuclear translocation, laser cytometry, 2 h
# [7] = target: Glucocorticoid receptor (Homo sapiens) (UniProt P04150); assay: GR-EFC Redistribution (AID 451; calls by dose curve; note: potency is the fitted concentration of half-maximal effect); conditions: CHO-K1 GR-EFC translocation, beta-gal luminescence, 2 h
# In short: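 CHO-K1 cells stably expressing nuclear-localized β-gal enzyme acceptor and GR fused C-terminally to the enzyme donor fragment; ligand-driven nuclear translocation restores β-gal by complementation. Compounds titrated up to 46 uM final, 2 h at 37 °C; luminescence read.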
# [8] = target: Mitogen-activated protein kinase 10 (Mus musculus) (UniProt Q61831); assay: JNK3 AlphaScreen Assay (AID 530); conditions: JNK3 lysate, c-Jun phosphorylation; series mostly up to 11.4 µM;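 note: kinase came from lysate of stimulated human HepG2 cells; signal reports phosphorylation of biotinylated GST-cJun 1-79 at Ser73 with 10 µM ATP; % is set by controls: 0 for no effect and ±100 for the full control effect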
# In short: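 Biotinylated GST-cJun(1-79) served as substrate for JNK3 in HepG2 lysates stimulated with IL-1beta and TNF-alpha. ATP was 10 uM final, pH 7.6. Ser73 phosphorylation was quantified by AlphaScreen (680 nm excitation).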
# [9] = target: 3',5'-cyclic-AMP phosphodiesterase 4B (Homo sapiens) (UniProt Q07343); assay: qHTS Assay for Inhibitors of PDE-IV (AID 607; active = well fitted activation curve with a large enough effect in the main read-out, with a control signal flat, not every such curve was filed as active; note: % of control where 0% means no effect); conditions: HEK293 ACTOne CNG channel cells, membrane potential fluorescence; series mostly up to 22.9 µM
# In short: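 HEK293 ACTOne cells with CNG channel (1000/well), endogenous PDE4; membrane potential dye, compounds up to 22.9 uM final. Fluorescence Ex 535/Em 590; RO 20-1724 (100 uM final) as reference.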
# [10] = target: Cytochrome P450 2C9 (Homo sapiens) (UniProt P11712); assay: qHTS Assay for Inhibitors and Substrates of Cytochrome P450 2C9 (AID 883; active = well fitted curve in the direction sought with a large enough effect; an effect the other way counts as inactive or inconclusive; note: nearly all actives have a fitted effect of over 60% in size; note: potency is the fitted concentration of half-maximal effect); conditions: recombinant CYP2C9, luciferin-H luminescence, 60 min; series mostly up to 11.4 µM
# In short: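 CYP2C9 deoxyluciferin hydroxylation, 37C, 60 min with NADPH regeneration; 10nM enzyme, 100uM Luciferin-H (KM). Glo detection reagent stopped reaction; luminescence normalized to sulphaphenazole (57uM) full inhibition.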
# [11] = target: Cytochrome P450 2C19 (Homo sapiens) (UniProt P33261); assay: qHTS Assay for Inhibitors and Substrates of Cytochrome P450 2C19 (AID 899; active = well fitted curve in the direction sought with a large enough effect; an effect the other way counts as inactive or inconclusive; note: nearly all actives have a fitted effect of over 60% in size; note: potency is the fitted concentration of half-maximal effect); conditions: recombinant CYP2C19, luciferin-H EGE luminescence; series mostly up to 11.4 µM
# In short: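 In 50mM KPO4, the reaction held 5nM enzyme and KM-level (10uM) Luciferin-H EGE; it ran 60 min at 37C after NADPH regeneration and a 10 min compound preincubation. Luminescence values were scaled to 57uM ketoconazole as complete inhibition.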
# [12] = target: Cytochrome P450 3A4 (Homo sapiens) (UniProt P08684); assay: qHTS Assay for Inhibitors and Substrates of Cytochrome P450 3A4 (AID 884; active = well fitted curve in the direction sought with a large enough effect; an effect the other way counts as inactive or inconclusive; note: nearly all actives have a fitted effect of over 50% in size; note: potency is the fitted concentration of half-maximal effect); conditions: recombinant CYP3A4, Luciferin-PPXE luminescence; series mostly up to 57.1 µM
# In short: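 Luminescent readout of luciferin produced by CYP3A4 (20 nM) dealkylation of Luciferin-PPXE, 25 uM (its KM). NADPH-driven reaction ran 60 min at RT after 10 min compound preincubation; data scaled to 57 uM ketoconazole as 100% inhibition.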
# [13] = target: Cytochrome P450 3A4 (Homo sapiens) (UniProt P08684); assay: qHTS Assay for Activators of Cytochrome P450 3A4 (AID 885; active = well fitted curve in the direction sought with a large enough effect; an effect the other way counts as inactive or inconclusive; note: nearly all actives have a fitted effect of over 65% in size); conditions: recombinant CYP3A4, Luciferin-PPXE luminescence, 60 min; series mostly up to 11.4 µM
# In short: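 Human CYP3A4 dealkylates Luciferin-PPXE to luciferin, which luciferase detection converts to light. Substrate was at its KM (25uM), buffer 200mM KPO4, reaction 60 min at RT.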
# [14] = target: Cytochrome P450 2D6 (Homo sapiens) (UniProt P10635); assay: qHTS Assay for Inhibitors and Substrates of Cytochrome P450 2D6 (AID 891; active = well fitted curve in the direction sought with a large enough effect; an effect the other way counts as inactive or inconclusive; note: nearly all actives have a fitted effect of over 60% in size; note: potency is the fitted concentration of half-maximal effect); conditions: recombinant CYP2D6, luciferin-ME EGE luminescence; series mostly up to 11.4 µM
# In short: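 Luminescent read-out of luciferin formed by 5 nM human CYP2D6 demethylating 30 uM Luciferin-ME EGE (Km level) over 60 min at room temperature after NADPH regeneration addition. Data normalized to full inhibition by 1.43 uM quinidine.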
# [15] = Confirmation and Secondary Assay for Modulators of Hemoglobin Beta Chain Splicing at IVS2 654 locus (AID 910; active = well fitted curve in the direction sought with a large enough effect; an effect the other way counts as inactive or inconclusive;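 note: per-well total GFP intensity by laser scanning cytometry after 2-day treatment; % of control where 0% means no effect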); conditions: HeLa EGFP-654 splicing reporter, GFP fluorescence, 48 h; series mostly up to 38.3 µM
# In short: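 HeLa cells stably carrying EGFP interrupted by mutant beta-globin IVS2-654 intron (CMV-driven) were treated with compound for 2 days at 37C; corrected splicing was scored as total peak GFP intensity per well (488 nm excitation, 500-520 nm emission).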
# Sequence of Cytochrome P450 2C9 (Homo sapiens) (P11712 whole entry, looked up): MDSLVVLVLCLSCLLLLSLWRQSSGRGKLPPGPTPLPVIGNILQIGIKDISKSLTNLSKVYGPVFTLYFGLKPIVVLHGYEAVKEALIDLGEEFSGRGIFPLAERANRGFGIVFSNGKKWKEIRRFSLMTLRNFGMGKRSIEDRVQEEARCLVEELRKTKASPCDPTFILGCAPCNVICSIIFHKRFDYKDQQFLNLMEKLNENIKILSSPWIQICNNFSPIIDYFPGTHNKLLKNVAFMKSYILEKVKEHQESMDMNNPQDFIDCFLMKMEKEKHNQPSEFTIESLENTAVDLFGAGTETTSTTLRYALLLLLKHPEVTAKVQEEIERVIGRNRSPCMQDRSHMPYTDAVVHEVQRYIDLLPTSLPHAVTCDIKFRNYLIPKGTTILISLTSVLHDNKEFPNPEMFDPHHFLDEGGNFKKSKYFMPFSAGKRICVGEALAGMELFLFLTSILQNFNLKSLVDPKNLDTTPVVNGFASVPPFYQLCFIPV
# Sequence of Lysosomal acid glucosylceramidase (Homo sapiens) (P04062 whole entry, looked up): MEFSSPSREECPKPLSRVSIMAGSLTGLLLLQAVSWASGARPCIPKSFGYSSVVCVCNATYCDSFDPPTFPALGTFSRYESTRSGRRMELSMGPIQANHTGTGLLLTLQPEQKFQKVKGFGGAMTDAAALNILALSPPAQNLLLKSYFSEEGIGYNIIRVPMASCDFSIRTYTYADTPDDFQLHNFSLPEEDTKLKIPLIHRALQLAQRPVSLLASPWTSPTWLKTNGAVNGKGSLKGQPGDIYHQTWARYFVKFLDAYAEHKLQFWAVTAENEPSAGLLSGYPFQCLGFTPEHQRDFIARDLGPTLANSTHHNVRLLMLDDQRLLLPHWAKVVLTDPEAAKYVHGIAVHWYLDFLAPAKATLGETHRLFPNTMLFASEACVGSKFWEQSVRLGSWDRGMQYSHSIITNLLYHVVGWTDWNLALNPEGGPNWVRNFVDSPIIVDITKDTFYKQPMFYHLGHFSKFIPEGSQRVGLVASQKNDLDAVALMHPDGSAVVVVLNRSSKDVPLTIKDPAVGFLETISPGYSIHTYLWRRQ
# Sequence of Cytochrome P450 2C19 (Homo sapiens) (P33261 whole entry, looked up): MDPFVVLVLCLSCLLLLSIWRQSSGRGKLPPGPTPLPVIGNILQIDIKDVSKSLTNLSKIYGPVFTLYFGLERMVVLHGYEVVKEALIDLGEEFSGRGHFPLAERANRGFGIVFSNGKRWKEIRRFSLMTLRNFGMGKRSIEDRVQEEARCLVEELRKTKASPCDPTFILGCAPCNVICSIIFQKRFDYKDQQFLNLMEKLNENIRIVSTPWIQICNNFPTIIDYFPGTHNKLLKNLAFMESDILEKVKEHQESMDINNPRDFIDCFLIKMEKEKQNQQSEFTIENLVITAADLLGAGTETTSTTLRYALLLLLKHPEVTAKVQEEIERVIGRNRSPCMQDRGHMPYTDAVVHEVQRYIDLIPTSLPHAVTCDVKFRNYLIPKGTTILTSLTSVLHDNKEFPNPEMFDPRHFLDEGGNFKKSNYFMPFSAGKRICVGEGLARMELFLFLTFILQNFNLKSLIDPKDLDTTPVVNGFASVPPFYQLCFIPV
# Sequence of Cytochrome P450 1A2 (Homo sapiens) (P05177 whole entry, looked up): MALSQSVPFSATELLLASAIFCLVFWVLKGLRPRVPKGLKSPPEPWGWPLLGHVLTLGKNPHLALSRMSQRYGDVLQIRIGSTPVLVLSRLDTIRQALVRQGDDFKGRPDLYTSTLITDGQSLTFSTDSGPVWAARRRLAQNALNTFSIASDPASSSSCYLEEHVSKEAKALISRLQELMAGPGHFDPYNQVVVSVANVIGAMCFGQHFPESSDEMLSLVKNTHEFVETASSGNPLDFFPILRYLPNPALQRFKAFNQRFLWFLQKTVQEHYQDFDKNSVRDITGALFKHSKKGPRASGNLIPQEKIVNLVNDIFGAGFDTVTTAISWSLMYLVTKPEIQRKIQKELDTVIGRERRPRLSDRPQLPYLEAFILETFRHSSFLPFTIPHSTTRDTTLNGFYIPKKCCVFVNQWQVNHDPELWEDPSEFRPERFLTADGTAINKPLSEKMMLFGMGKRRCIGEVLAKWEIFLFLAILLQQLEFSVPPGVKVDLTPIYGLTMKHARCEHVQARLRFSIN
# Sequence of 3',5'-cyclic-AMP phosphodiesterase 4B (Homo sapiens) (Q07343 whole entry, looked up): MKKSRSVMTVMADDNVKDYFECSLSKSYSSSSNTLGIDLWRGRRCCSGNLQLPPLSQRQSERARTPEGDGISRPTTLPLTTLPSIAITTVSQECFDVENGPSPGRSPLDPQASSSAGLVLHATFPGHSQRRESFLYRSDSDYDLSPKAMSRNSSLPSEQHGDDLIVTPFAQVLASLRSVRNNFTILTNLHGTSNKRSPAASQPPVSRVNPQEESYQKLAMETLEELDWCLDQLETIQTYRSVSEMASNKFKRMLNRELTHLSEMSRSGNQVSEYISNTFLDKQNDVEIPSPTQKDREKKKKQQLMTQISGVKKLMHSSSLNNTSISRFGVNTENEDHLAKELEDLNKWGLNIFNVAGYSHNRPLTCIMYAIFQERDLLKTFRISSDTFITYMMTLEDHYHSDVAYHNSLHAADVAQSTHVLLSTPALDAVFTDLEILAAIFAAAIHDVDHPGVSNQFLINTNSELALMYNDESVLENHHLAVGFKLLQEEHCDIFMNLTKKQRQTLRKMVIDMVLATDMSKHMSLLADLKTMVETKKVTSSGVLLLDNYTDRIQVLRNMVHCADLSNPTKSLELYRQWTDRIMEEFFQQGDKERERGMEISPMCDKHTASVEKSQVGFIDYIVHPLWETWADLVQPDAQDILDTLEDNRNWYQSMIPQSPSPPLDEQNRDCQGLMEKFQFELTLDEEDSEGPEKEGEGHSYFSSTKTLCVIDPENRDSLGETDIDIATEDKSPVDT
# Sequence of Glucocorticoid receptor (Homo sapiens) (P04150 whole entry, looked up, the tested form may be a part): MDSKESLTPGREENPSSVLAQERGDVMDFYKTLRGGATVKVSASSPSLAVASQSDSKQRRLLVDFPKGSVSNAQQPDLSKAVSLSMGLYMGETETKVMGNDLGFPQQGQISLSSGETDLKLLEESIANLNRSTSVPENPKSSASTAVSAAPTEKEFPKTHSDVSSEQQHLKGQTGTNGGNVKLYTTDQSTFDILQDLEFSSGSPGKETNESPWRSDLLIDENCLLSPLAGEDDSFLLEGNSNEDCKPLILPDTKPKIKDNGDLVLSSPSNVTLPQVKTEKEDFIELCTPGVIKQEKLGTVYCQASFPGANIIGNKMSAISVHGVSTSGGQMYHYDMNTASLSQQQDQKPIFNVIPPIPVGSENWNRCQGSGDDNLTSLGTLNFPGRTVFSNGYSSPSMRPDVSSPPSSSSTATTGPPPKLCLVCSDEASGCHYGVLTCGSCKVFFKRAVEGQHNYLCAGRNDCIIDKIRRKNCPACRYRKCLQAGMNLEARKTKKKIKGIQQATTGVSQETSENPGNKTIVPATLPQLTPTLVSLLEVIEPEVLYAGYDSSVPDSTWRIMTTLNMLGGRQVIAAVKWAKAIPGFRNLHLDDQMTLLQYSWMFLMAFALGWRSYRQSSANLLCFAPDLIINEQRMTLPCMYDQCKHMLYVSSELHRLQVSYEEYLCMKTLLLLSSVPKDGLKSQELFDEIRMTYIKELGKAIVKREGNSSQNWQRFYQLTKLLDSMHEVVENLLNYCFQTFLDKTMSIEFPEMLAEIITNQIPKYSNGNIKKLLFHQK
# Sequence of Cytochrome P450 3A4 (Homo sapiens) (P08684 whole entry, looked up): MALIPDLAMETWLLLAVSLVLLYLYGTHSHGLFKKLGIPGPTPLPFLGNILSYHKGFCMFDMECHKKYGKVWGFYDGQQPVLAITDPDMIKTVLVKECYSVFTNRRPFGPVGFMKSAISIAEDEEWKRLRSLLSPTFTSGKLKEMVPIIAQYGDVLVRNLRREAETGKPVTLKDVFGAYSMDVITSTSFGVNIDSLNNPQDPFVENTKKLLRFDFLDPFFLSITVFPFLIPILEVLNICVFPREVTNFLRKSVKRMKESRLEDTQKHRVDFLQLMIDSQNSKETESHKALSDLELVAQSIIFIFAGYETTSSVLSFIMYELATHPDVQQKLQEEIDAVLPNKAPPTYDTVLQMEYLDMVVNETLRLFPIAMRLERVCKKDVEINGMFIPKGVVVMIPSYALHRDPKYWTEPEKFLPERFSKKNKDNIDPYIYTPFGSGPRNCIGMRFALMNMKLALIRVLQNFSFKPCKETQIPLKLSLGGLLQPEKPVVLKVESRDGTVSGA
# Sequence of Cytochrome P450 2D6 (Homo sapiens) (P10635 whole entry, looked up): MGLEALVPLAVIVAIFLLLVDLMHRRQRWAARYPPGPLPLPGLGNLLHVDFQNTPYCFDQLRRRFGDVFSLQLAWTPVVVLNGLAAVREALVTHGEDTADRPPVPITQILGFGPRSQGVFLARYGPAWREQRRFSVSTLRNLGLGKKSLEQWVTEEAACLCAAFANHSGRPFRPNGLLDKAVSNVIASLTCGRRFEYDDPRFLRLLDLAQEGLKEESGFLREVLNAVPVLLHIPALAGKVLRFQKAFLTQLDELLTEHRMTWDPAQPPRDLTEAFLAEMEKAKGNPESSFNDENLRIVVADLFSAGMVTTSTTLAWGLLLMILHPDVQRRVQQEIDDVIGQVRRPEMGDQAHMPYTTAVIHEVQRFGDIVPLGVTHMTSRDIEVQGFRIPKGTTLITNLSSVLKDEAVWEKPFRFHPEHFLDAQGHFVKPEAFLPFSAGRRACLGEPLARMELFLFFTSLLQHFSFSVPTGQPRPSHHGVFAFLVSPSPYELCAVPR
Compound,Potency [1] [µM],"activity change, negative = inhibition [2] [%]",Potency [3],"activity change, negative = inhibition [4] [%]","activity, negative = inhibition [5] [%]",Potency [6],Potency [7],Potency [8],Potency [9],Potency [10],Potency [11],Potency [12],Potency [13],Potency [14],"activity change, negative = inhibition [3]","activity change, negative = inhibition [12]",outcome [15]
CN(C)CCNCCN,> 11.4,9.73,inactive,16.1,4.92,> 46 µM,> 9.22 µM,inactive,inactive,inactive,inactive,–,–,–,–,–,–
S=C(S)NCCCn1ccnc1,> 11.4,7.59,3.16 µM (active),-2.39,6.25,> 46 µM,> 9.22 µM,inactive,inactive,2 µM (active),–,1.58 µM (active),inactive,0.794 µM (active),–,–,–
Oc1cccc2ccc(SSc3ccc4cccc(O)c4n3)nc12,> 11.4,1.21,3.16 µM (active),-22.6,-15.4,> 46 µM,> 9.22 µM,inactive,inactive,1.58 µM (active),3.16 µM (active),–,inactive,–,–,–,–
O=C1CNCCCN2CCN(CCCNCC(=O)Nc3ccc(cc3)S(=O)(=O)c3ccc(cc3)NC(=O)CNCCCN3CCN(CCCNCC(=O)Nc4ccc(cc4)S(=O)(=O)c4ccc(cc4)N1)CC3)CC2,> 11.4,-2.18,inactive,13.1,-11,> 46 µM,> 9.22 µM,inactive,inactive,inactive,inactive,–,–,inactive,–,–,–
O=C(O)c1cscc1Cc1cccs1,> 11.4,-0.132,inactive,-2.63,5.79,> 46 µM,> 9.22 µM,inactive,inactive,inactive,–,–,–,–,–,–,–
O=C(N/N=C\c1ccc2c(c1)CCC2)c1ccccc1O,> 11.4,-5.97,2 µM (active),20.6,-2.26,> 46 µM,> 9.22 µM,inactive,inactive,inactive,–,–,–,–,–,–,–
CCCCC[C@@H](O)[C@@H]1C(=O)O[C@@H](C)[C@@H](O)\C=C/C=C\C=C/C=C\C=C(\C)[C@H](O)C[C@H](O)C[C@H](O)C[C@H](O)C[C@H](O)C[C@H](O)C[C@@H]1O,> 11.4,-1.52,–,-11.4,11,> 46 µM,> 9.22 µM,inactive,inactive,inactive,3.98 µM (active),–,–,inactive,3.3% [at 2.29 µM],–,–
COc1c(NC(C)=O)c2ccccc2c2ccccc12,> 11.4,-1.26,0.398 µM (active),-6.36,1.8,> 46 µM,> 9.22 µM,inactive,inactive,inactive,–,–,–,–,–,–,–
Nc1ncnc2nc[nH]c12.Nc1ncnc2nc[nH]c12.[Cl][Pt]([Cl])([Cl])[Cl],> 11.4,-1.02,–,4.22,-3.14,> 46 µM,> 9.22 µM,inactive,inactive,inactive,inactive,–,–,inactive,13.2% [at 2.29 µM],–,–
S=C1N[C@H](c2ccccc2)N[C@H](c2ccccc2)S1,> 11.4,-0.71,3.16 µM (active),-21.2,-1.19,> 46 µM,> 9.22 µM,inactive,inactive,2 µM (active),3.98 µM (active),–,inactive,3.98 µM (active),–,–,–
C[C@H]1[C@H](O)[C@@H](C)C=CC=CC=CC=CC=CC=CC=C[C@H](O[C@@H]2O[C@@H](C)[C@H](O)[C@@H](N)[C@@H]2O)C[C@@H]2O[C@](O)(C[C@@H](O)C[C@@H](O)[C@@H](O)CC[C@@H](O)C[C@@H](O)CC(=O)O[C@H]1C)C[C@H](O)[C@H]2C(=O)O,> 11.4,-7.91,inactive,-0.0379,6.85,> 46 µM,> 9.22 µM,inactive,inactive,inactive,inactive,–,–,inactive,–,-24.7% [at 11.4 µM],–
Cc1cc(SCC(=O)c2ccccc2)nc2ccccc12,> 11.4,-8.06,0.398 µM (active),13.7,9.67,> 46 µM,> 9.22 µM,inactive,inactive,inactive,0.398 µM (active),–,–,inactive,–,-103% [at 11.4 µM],–
Cc1c(Cl)cccc1NC(=O)C[C@H]1Sc2ccccc2NC1=O,> 11.4,-17.8,–,7.2,6.79,> 46 µM,> 9.22 µM,inactive,inactive,inactive,–,–,inactive,–,-23.2% [at 2.29 µM],–,–
CC(C)CO[C@H](c1ccc2c(c1)OCO2)[C@H](C)Br,> 11.4,-13.4,0.631 µM (active),-8.77,7,> 46 µM,> 9.22 µM,inactive,inactive,2 µM (active),0.0631 µM (active),3.16 µM (active),inactive,–,–,–,–
O=C(Nc1cccc2ccccc12)c1ccccc1,> 11.4,-4.06,3.98 µM (active),-11.4,3.33,> 46 µM,> 9.22 µM,inactive,inactive,inactive,–,3.16 µM (active),inactive,–,–,–,–
CCCCSCc1nc2nc(Cl)c(Cl)nc2[nH]1,> 11.4,-2.19,3.16 µM (active),-24.8,-21.2,> 46 µM,> 9.22 µM,inactive,inactive,0.501 µM (active),2 µM (active),–,–,–,–,–,–
O=C1c2ccccc2N[C@H](c2cc(Cl)cc(Cl)c2O)N1CCc1ccccn1,> 11.4,-16.9,–,5.29,-24.9,> 46 µM,> 9.22 µM,inactive,inactive,3.16 µM (active),3.98 µM (active),0.794 µM (active),inactive,–,5.8% [at 2.29 µM],–,–
Oc1c(Br)cc(CN(Cc2cc(Br)c(O)c(Br)c2)C2CCCCC2)cc1Br,> 11.4,11.3,–,-14,-10.4,> 46 µM,> 9.22 µM,inactive,inactive,2.51 µM (active),–,–,–,2.51 µM (active),-5.7% [at 2.29 µM],–,–
O=C(O)c1c(Cl)c(Cl)c(Cl)c(Cl)c1C(=O)Nc1ccc2cn[nH]c2c1,> 11.4,1.63,0.2 µM (active),4.49,20.7,> 46 µM,> 9.22 µM,inactive,inactive,0.0794 µM (active),–,–,inactive,–,–,–,–
C[C@H]1C[C@@H]2[C@H]3CCC4=CC(=O)C=C[C@@]4(C)[C@]3(Cl)[C@@H](Cl)C[C@]2(C)[C@]1(O)C(=O)COP(=O)(O)O,> 11.4,-4.94,inactive,9.07,2.85,0.0275 µM (active),7.37 µM (active),inactive,inactive,inactive,inactive,–,–,inactive,–,–,–
Cc1cnc(CNc2nc(-c3cccnc3)nc3ccccc23)cn1,–,–,–,–,–,–,–,–,–,–,–,–,–,–,–,–,inactive
c1ccc(CSc2nnc3c4ccccc4c4ccccc4c3n2)cc1,> 11.4,6.19,0.2 µM (active),-12.6,1.88,> 46 µM,> 9.22 µM,inactive,inactive,–,–,–,inactive,–,–,–,–
O=C(O)/C=C\C(=O)Nc1ccc2c(c1)-c1ccccc1C2,> 11.4,-11.5,1 µM (active),6.68,-8.21,> 46 µM,> 9.22 µM,inactive,inactive,–,–,–,inactive,–,–,–,–
Cc1cc(C(=O)CSC(=S)SC(C)(C)C)ccc1Cl,> 11.4,7.67,1.58 µM (active),-16.2,-27.2,> 46 µM,> 9.22 µM,inactive,inactive,–,–,–,inactive,–,–,–,–
